Bioassay records: PubChem, several laboratories
Hits are enriched below; roughly 22% of the tested compounds scored in any of these assays.
CYP2C9 activ = activators of human CYP2C9; P11712; recombinant CYP2C9, luciferin-H conversion, luminescence; stronger effect = higher value; factor 1 = untreated enzyme, 0 = blocked; activation factor at 5 µM; 1.4% of 96,000 active; AID 1024;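 active means activation factor of 2 or more for CYP2C9 at a 5 µM dose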;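 further: 0 = sulfaphenazole-blocked wells and 1 = vehicle-only wells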
Target sequence (P11712 whole entry, looked up): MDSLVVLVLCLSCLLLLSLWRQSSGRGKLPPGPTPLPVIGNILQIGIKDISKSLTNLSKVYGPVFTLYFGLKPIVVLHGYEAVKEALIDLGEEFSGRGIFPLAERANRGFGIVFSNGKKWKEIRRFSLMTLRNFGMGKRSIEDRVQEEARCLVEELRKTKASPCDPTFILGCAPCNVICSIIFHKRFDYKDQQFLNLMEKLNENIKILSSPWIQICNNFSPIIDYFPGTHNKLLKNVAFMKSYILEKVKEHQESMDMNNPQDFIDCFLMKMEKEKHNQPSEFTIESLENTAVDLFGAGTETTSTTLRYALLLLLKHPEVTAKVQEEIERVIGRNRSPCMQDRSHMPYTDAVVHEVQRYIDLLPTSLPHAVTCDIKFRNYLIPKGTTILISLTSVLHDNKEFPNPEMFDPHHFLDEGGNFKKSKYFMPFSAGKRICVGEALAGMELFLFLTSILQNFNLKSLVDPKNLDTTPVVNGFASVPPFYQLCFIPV
CYP2C19 activ = activators of human cytochrome P450 2C19; 96,000 tested, under 10 active; AID 1025; P33261; recombinant CYP2C19, luciferin-H EGE luminescence; stronger effect = higher value; 0 = fully inhibited enzyme, 1 = untreated enzyme; activation factor at 5 µM;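 active means activation factor of at least 2 at 5 µM in the primary screen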;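 further: 0 = wells with 2.5 mM tranylcypromine and 1 = vehicle-only wells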
CYP2C9 inh = human CYP2C9 inhibition. P11712. CYP2C9 Supersomes, luciferin-H conversion, luminescence. inhibition, % at 5 µM. 20% of 96,000 active;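 active means blocking of liver enzyme CYP2C9 beyond about 50% at 5 µM, limit read from the data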
Measles CPE = protection of cells from measles virus. Measles virus-infected cells, CPE protection, absorbance. protection (pct of control), % at 4 µM. 1.5% of 140,000 active; in the data active means protection mostly above about 24%, no sharp cut-off; inactive means mostly below about 26%
CYP2C19 inhib = blocks human cytochrome P450 2C19. inhibition, % at 5 µM. AID 778. 21% of 96,000 active. CYP2C19 Supersomes, luciferin-H EGE luminescence, 30 min;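 active means CYP2C19 inhibition above a set limit at 5 µM in the primary screen, cut at about 50% in these data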;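 further: plate controls were negative control wells for no effect and 2.5 mM tranylcypromine positive control for full effect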
Numbers without * were called inactive.

Screening CSc1nc(NC(C)C)nc(N2CCOCC2)n1 returned CYP2C9 activ 0.8, CYP2C19 activ 0.8, CYP2C9 inh 15.5, Measles CPE 2.3 and CYP2C19 inhib 19.2.
`O=C(Nc1ccc(O)cc1)c1ccc(C(=O)c2ccccc2)o1` gave CYP2C9 activ 0.8, CYP2C19 activ 0.8, CYP2C9 inh 16.3, Measles CPE 5.5 and CYP2C19 inhib 15.0.
For CCCCCn1c(SCCc2ccccc2)nc2c1c(=O)[nH]c(=O)n2C the results were CYP2C9 activ 0.4, CYP2C19 activ 0.6, CYP2C9 inh 60.9*, Measles CPE 5.8 and CYP2C19 inhib 39.7.
Screening O=C(Nc1ccc2c(c1)OCO2)c1ccncc1 returned CYP2C9 activ 0.8, CYP2C19 activ 0.5, CYP2C9 inh 18.6, Measles CPE 26.3* and CYP2C19 inhib 53.1*.
COc1ccc(NC(=O)C2CCN(S(=O)(=O)c3cccc4cccnc34)CC2)cc1OC was read as Measles CPE 4.7.
For CCCc1cc(C(=O)NCc2ccco2)no1 the results were CYP2C9 activ 0.9, CYP2C19 activ 0.7, CYP2C9 inh 5.7, Measles CPE 6.5 and CYP2C19 inhib 28.2.
For CCOc1cc(CNn2cnnc2)ccc1OCC(=O)NC1CCCCC1 the results were CYP2C9 activ 0.3, CYP2C19 activ 0.7, CYP2C9 inh 65.3*, Measles CPE 2.5 and CYP2C19 inhib 28.0.
For COc1ccc(S(=O)(=O)N(C)c2ccc(OCC(=O)Nc3cc(C)on3)cc2)cc1 the results were CYP2C9 activ 0.6, CYP2C19 activ 0.6, CYP2C9 inh 40.2, Measles CPE 9.2 and CYP2C19 inhib 44.1.
Screening COc1ccc(OC)c(Nc2nc(-c3cccs3)cs2)c1 returned CYP2C9 activ 0.9, CYP2C19 activ 1, CYP2C9 inh 11.6, Measles CPE 3.1 and CYP2C19 inhib 2.3.
For CCN(CC)S(=O)(=O)c1cccc(-c2nnc(-c3ccc(C)cc3)o2)c1 the results were CYP2C9 activ 0.8, CYP2C19 activ 0.8, CYP2C9 inh 16.2, Measles CPE 15.4 and CYP2C19 inhib 15.9.
COc1cccc(-c2nnc(SCC(=O)N(C(C)C)C(C)C)o2)c1 was read as CYP2C9 activ 1, CYP2C19 activ 0.6, CYP2C9 inh -3.4, Measles CPE 13.6 and CYP2C19 inhib 36.4.
For O=C(Nc1nccs1)c1cccc(S(=O)(=O)N2CCCCC2)c1 the results were CYP2C9 activ 0.3, CYP2C19 activ 0.1, CYP2C9 inh 68.4*, Measles CPE 9.0 and CYP2C19 inhib 93.9*.
Screening N#Cc1ccc(OCc2nnc(SCC(=O)N3CCCc4ccccc43)n2-c2ccccc2)cc1 returned CYP2C9 activ 0.1, CYP2C19 activ 0.1, CYP2C9 inh 86.8*, Measles CPE 2.1 and CYP2C19 inhib 85.2*.
For Cc1ccc(N(CN2C(=O)c3ccccc3C2=O)C(=O)c2ccc([N+](=O)[O-])cc2[N+](=O)[O-])cc1 the results were Measles CPE 9.8.
For CCN(CC(O)CON=C1c2ccccc2-c2ccccc21)S(=O)(=O)c1ccc(C)cc1 (configuration not stated) the results were Measles CPE 9.7.
Cc1noc(C)c1COC(=O)c1cc(=O)[nH]c2ccccc12 was read as CYP2C9 activ 0.2, CYP2C19 activ 0.4, CYP2C9 inh 79.9*, Measles CPE 4.0 and CYP2C19 inhib 60.4*.
COc1cccc(C2=CC(c3cc(OC)ccc3OC)n3nnnc3N2)c1 (configuration not stated) was read as CYP2C9 activ 0.3, CYP2C19 activ 0.6, CYP2C9 inh 68.4*, Measles CPE 12.1 and CYP2C19 inhib 35.3.
For O=C(O)c1cc(-c2ccncc2)nc2ccc(S(=O)(=O)N3CCOCC3)cc12 the results were CYP2C9 activ 0.4, CYP2C19 activ 0.9, CYP2C9 inh 59.6*, Measles CPE 14.9 and CYP2C19 inhib 6.9.
`CCOC(=O)C1=C(C)NC(=O)NC1c1ccc(N(C)C)cc1` (configuration not stated) gave CYP2C9 activ 1.1, CYP2C19 activ 1, CYP2C9 inh -11.4, Measles CPE 14.8 and CYP2C19 inhib -3.8.
`COc1ccc(-c2nc3nc(C)cc(=O)n3[nH]2)cc1` gave CYP2C9 activ 0.9, CYP2C19 activ 1, CYP2C9 inh 7.0, Measles CPE 13.9 and CYP2C19 inhib 2.4.
For C/C=C/C(=O)OCC(=O)Nc1c(Cl)cccc1Cl the results were CYP2C9 activ 0.7, CYP2C19 activ 0.6, CYP2C9 inh 26.2, Measles CPE 29.8* and CYP2C19 inhib 39.7.
Screening O=C(Nc1nc2c(s1)C(=O)CCC2)c1ccccc1 returned CYP2C9 activ 0.5, CYP2C19 activ 0.6, CYP2C9 inh 53.0*, Measles CPE 5.1 and CYP2C19 inhib 40.6.
Cn1c(SCc2nnc(-c3ccccc3Br)o2)nc2sc3c(c2c1=O)CCC3 was read as CYP2C9 activ 0.1, CYP2C19 activ 0.2, CYP2C9 inh 94.4*, Measles CPE 9.8 and CYP2C19 inhib 77.4*.
COc1ccc(C(=O)CC(c2ccccc2)C2C(=O)CCCC2=O)cc1 (configuration not stated) was read as CYP2C9 activ 0.1, CYP2C19 activ 0.3, CYP2C9 inh 93.1*, Measles CPE 5.3 and CYP2C19 inhib 68.7*.
O=C(CCC(=O)c1cccs1)OCC(=O)N1CCN(C(=O)c2ccco2)CC1 was read as CYP2C9 activ 0.9, CYP2C19 activ 0.9, CYP2C9 inh 12.1, Measles CPE 6.1 and CYP2C19 inhib 12.2.
For CNC(=O)NC(=O)C(C)OC(=O)c1cc2c(s1)CCCCC2 (configuration not stated) the results were Measles CPE 28.9*.
Screening CCN(CC)C(NC(=O)c1ccccc1)C(=O)c1ccccc1 (configuration not stated) returned CYP2C9 activ 0.4, CYP2C19 activ 0.4, CYP2C9 inh 61.9*, Measles CPE 19.6 and CYP2C19 inhib 59.6*.
Screening Cc1ccc(-c2ccc(SCC(=O)c3ccccc3)nn2)cc1 returned Measles CPE 7.6.
For CCn1cc(C(=O)OCC(=O)Nc2ccc(S(=O)(=O)N3CCCC3)cc2)c(=O)c2ccc(C)nc21 the results were CYP2C9 activ 0.3, CYP2C19 activ 0.9, CYP2C9 inh 67.7*, Measles CPE 21.6 and CYP2C19 inhib 6.4.
CCCOc1ccc(/C=N/Nc2ccccc2[N+](=O)[O-])c(OCCC)c1 was read as Measles CPE 4.4.
For CN1CC2([N+](=O)[O-])CC=C(Oc3ccccc3)C([N+](=O)[O-])(C1)C2 (configuration not stated) the results were CYP2C9 activ 0.9, CYP2C19 activ 0.6, CYP2C9 inh 11.9, Measles CPE 30.1* and CYP2C19 inhib 44.4.
`Fc1cccc(NCc2cn3ccccc3n2)c1` gave CYP2C9 activ 0.7, CYP2C19 activ 0.2, CYP2C9 inh 31.8, Measles CPE 18.9 and CYP2C19 inhib 78.0*.
For CN(C)NC1CCS(=O)(=O)C1 (configuration not stated) the results were CYP2C9 activ 1.1, CYP2C19 activ 1, CYP2C9 inh -5.7, Measles CPE 50.5 and CYP2C19 inhib -3.6.
